According to PMC10668032, “Altered binding affinity of SIX1-Q177R correlates with enhanced WNT5A and WNT pathway effector expression in Wilms tumor”:
In all, about 33,000 sequences were measured (“e-score”: median about -0.05, highest 2% from about 0.38 on). What follows is part of a selection rich in the highest values, with near analogues and random picks from the rest.

molecular target: T1, SIX1-Q177R homeodomain (human, UniProt Q15475 108-198, Q177R); test: universal protein binding microarray; Universal all-10-mer PBM (8x60K, AMADID 030236), 300 nM GST-tagged protein, Alexa Fluor 488 anti-GST; buffer, salt, pH and temperature not stated (as in Berger); high values mean tight binding; conditions: protein: ivt; tags: N-terminal GST; dsDNA, one strand shown
T1 sequence: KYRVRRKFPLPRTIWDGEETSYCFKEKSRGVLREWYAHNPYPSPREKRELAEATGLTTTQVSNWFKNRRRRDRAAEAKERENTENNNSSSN
Method in brief: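 GST-tagged homeodomains were made by in vitro transcription/translation and quantified by anti-GST western blot against a recombinant GST standard curve. They were applied in duplicate at 300 nM final concentration to universal 'all 10-mer' protein binding microarrays (8×60K format). Binding was quantified as 8-mer E-scores with the Universal PBM Analysis Suite.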

| Sequence | binding signal |
| --- | --- |
| GGCACCGA | 0.175 ± 0.0275 E-score |
| AGGGGTAA | 0.224 ± 0.0133 E-score |
| AGGAGTAT | 0.168 ± 0.0487 E-score |
| GACCTCAC | 0.161 ± 0.0365 E-score |
| CGGTGTGC | 0.381 ± 0.0324 E-score |
| ACCAGGCA | 0.151 ± 0.0134 E-score |
| CGGACACC | 0.48 ± 0.00522 E-score |
| GGGATCGA | 0.257 ± 0.0548 E-score |
| CTGTGTAC | 0.229 ± 0.0232 E-score |
| ACCCCTGC | 0.235 ± 0.0269 E-score |
| GATACCGA | 0.214 ± 0.0181 E-score |
| ACTTCGTG | 0.238 ± 0.000686 E-score |
| CGAGGAAC | 0.197 ± 0.0457 E-score |
| GAATACAC | 0.408 ± 0.0236 E-score |
| CCCAGACA | 0.16 ± 0.0032 E-score |
| ACATACAC | 0.421 ± 0.012 E-score |
| CCGGGTTA | 0.2 ± 0.024 E-score |
| CGGGTTAC | 0.159 ± 0.0432 E-score |
| CCTCCTAA | 0.197 ± 0.00216 E-score |
| CGGCTGAC | 0.174 ± 0.0351 E-score |
| CACGCTTC | 0.24 ± 0.0251 E-score |
| AACGTGTC | 0.3481 ± 0.00176 E-score |
| CACTTACC | 0.224 ± 0.032 E-score |

| Sequence | binding signal |
| --- | --- |
| CTTACTCC | 0.194 ± 0.0358 E-score |
| AGTGTGGC | 0.193 ± 0.0161 E-score |
| CACGAGAA | 0.2024 ± 0.00175 E-score |
| CCGTGATC | 0.165 ± 0.0407 E-score |
| CCACACTC | 0.308 ± 0.014 E-score |
| CCCGATTA | 0.166 ± 0.0206 E-score |
| AGGTATAA | 0.17 ± 0.0346 E-score |
| AATCTGGT | 0.159 ± 0.0527 E-score |
| CACCTGGG | 0.2794 ± 0.00115 E-score |
| AGCGTGTG | 0.281 ± 0.00182 E-score |
| AACCCACA | 0.157 ± 0.00573 E-score |
| GCGGGTAA | 0.164 ± 0.019 E-score |
| GTATCGAA | 0.199 ± 0.0103 E-score |
| AGGAACAC | 0.394 ± 0.0134 E-score |
| ACACCCTC | 0.4743 ± 0.00338 E-score |
| ACACGCGG | 0.402 ± 0.00628 E-score |
| CACCTAGG | 0.225 ± 0.0248 E-score |
| CCCCCGGC | 0.2104 ± 0.00182 E-score |
| ACACGTCG | 0.323 ± 0.0129 E-score |
| CGTGTAGA | 0.379 ± 0.0134 E-score |
| CTACTCCC | 0.228 ± 0.0226 E-score |
| GTGTCTGA | 0.364 ± 0.022 E-score |
| ACACCCCG | 0.466 ± 0.00875 E-score |

| Sequence | binding signal |
| --- | --- |
| ACACTCAG | 0.387 ± 0.00387 E-score |
| CGGTGTTC | 0.476 ± 0.00165 E-score |
| CACCGCCA | 0.291 ± 0.0119 E-score |
| CCTACACG | 0.398 ± 0.0115 E-score |
| ACACCGTA | 0.4704 ± 0.00388 E-score |
| ACACACCG | 0.428 ± 0.0122 E-score |
| CACGACCG | 0.225 ± 0.0274 E-score |
| CACCCGAA | 0.276 ± 0.0248 E-score |
| GTGTCCGA | 0.413 ± 0.0127 E-score |
| GGCGGATA | 0.22 ± 0.0151 E-score |
| GGATCACC | 0.203 ± 0.0315 E-score |
| GGGTATTA | 0.161 ± 0.054 E-score |
| GCCCCGCC | 0.175 ± 0.055 E-score |
| AAGTGTAT | 0.317 ± 0.0537 E-score |
| CCGCCGTA | 0.164 ± 0.00253 E-score |
| GGGTGTTA | 0.475 ± 0.00715 E-score |
| CAACACAC | 0.342 ± 0.0337 E-score |
| ACTAGGTG | 0.218 ± 0.00902 E-score |
| ACACTAAT | 0.333 ± 0.0159 E-score |
| CAGAGGGG | 0.193 ± 0.0159 E-score |
| CCACGGGG | 0.194 ± 0.0115 E-score |
| CGCACCAC | 0.206 ± 0.0107 E-score |
| CACTACAG | 0.196 ± 0.0315 E-score |

| Sequence | binding signal |
| --- | --- |
| AGACACGA | 0.369 ± 0.0153 E-score |
| AGGGATAC | 0.165 ± 0.0372 E-score |
| ACCCGCCT | 0.206 ± 0.00671 E-score |
| ACACATAT | 0.239 ± 0.0295 E-score |
| ACCCTAGG | 0.1523 ± 0.00136 E-score |
| AGCGTGTC | 0.393 ± 0.00925 E-score |
| GGGTCGAA | 0.182 ± 0.0133 E-score |
| AACTGGTG | 0.364 ± 0.0186 E-score |
| ATCACCCC | 0.204 ± 0.0194 E-score |
| CCCCCTGC | 0.156 ± 0.0255 E-score |
| CACTAACC | 0.17 ± 0.00501 E-score |
| ATAGTGTA | 0.391 ± 0.0352 E-score |
| CACGATGC | 0.182 ± 0.0345 E-score |
| CAACAACA | 0.195 ± 0.00619 E-score |
| AACACCAG | 0.4653 ± 0.00151 E-score |
| ACACCTCC | 0.4719 ± 0.000629 E-score |
| AGGGGTAT | 0.3 ± 0.0125 E-score |
| GATGACAC | 0.4656 ± 0.00203 E-score |
| CATACTCC | 0.21183 ± 0.000205 E-score |
| AGCACGGG | 0.155 ± 0.00564 E-score |
| CAGCTACA | 0.191 ± 0.0188 E-score |
| CACCGGAA | 0.288 ± 0.0177 E-score |
| GTTCGGGA | 0.15 ± 0.0437 E-score |

| Sequence | binding signal |
| --- | --- |
| GTGTTGTA | 0.389 ± 0.00682 E-score |
| ATTGGGTG | 0.261 ± 0.0204 E-score |
| CACTAACA | 0.284 ± 0.0307 E-score |
| CCTGCACC | 0.16 ± 0.00461 E-score |
| GTGAAATA | 0.172 ± 0.00835 E-score |
| AGAGGTGC | 0.19 ± 0.0288 E-score |
| ACCCGCGT | 0.229 ± 0.0104 E-score |
| ACGCGAGT | 0.162 ± 0.045 E-score |
| ATCTGACA | 0.275 ± 0.0351 E-score |
| CTCCGACA | 0.175 ± 0.075 E-score |
| AGCCACAC | 0.208 ± 0.0231 E-score |
| AGTTAAGA | 0.155 ± 0.00537 E-score |
| AACACCGT | 0.4669 ± 0.00366 E-score |
| CCCGTGTA | 0.453 ± 0.00915 E-score |
| CGACTAAC | 0.192 ± 0.0385 E-score |
| ACCCGACC | 0.223 ± 0.0107 E-score |
| GGGGATCA | 0.275 ± 0.0112 E-score |
| GGGTTAAA | 0.214 ± 0.0192 E-score |
| ATGAACAC | 0.4 ± 0.0197 E-score |
| CCGTGTAG | 0.4463 ± 0.00194 E-score |
| ACCGAACC | 0.197 ± 0.00959 E-score |
